Test results from the supplement of paper PMC6763611.

Test system: Plasmodium falciparum NF54
Experiment: growth inhibition relative to untreated control; higher = more inhibition
Conditions: 72 h
How it was run: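 Two media were used: minimal RPMI, and minimal RPMI carrying the chorismate end-products folate, pABA, pHBA, tyrosine, phenylalanine and tryptophan at 2.2 μM, 7.3 μM, 7.3 μM, 111 μM and 90 μM for the first five. In these media, P. falciparum NF54 ring stages (1% hematocrit, 1% parasitemia, 100 μL/well) were exposed in dark 96-well half-area plates to a single 5 μM or 1 μM test-compound dose for 72 h at 37 °C. Growth inhibition was then assessed with SYBR Green against untreated wells, subtracting background from uninfected erythrocytes.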

[1] = 1 µM, MM + chorismate end-products (CM screening medium)
[2] = 5 µM, MM + chorismate end-products (CM screening medium)

Row | SMILES | growth inhibition [1] | growth inhibition (1 µM, minimal medium (MM)) | growth inhibition [2] | growth inhibition (5 µM, minimal medium (MM))
1 | Cc1nn(Cc2ccccc2)c(Cl)c1C(=O)NC1CCCCCC1 | 16.8% | < 0% | < 0% | < 0%
2 | CO/C=C(/C(=O)OC)c1ccccc1Oc1cc(Oc2ccccc2C#N)ncn1 | 96% | 94.7% | 90.4% | 92.2%
3 | CC(C)(C)C(O)C(Oc1ccc(-c2ccccc2)cc1)n1cncn1 (configuration not stated) | 46.2% | 5.38% | < 0% | < 0%
